PubChem BioAssay AID463173 (ICCB-Longwood Screening Facility, Harvard Medical School, 2010)
Hit rate of the full screen: of about 52,000 compounds, about 4,300 (8.3%) were called active. Rule as the data show it: active = survival mostly below about 52% (no sharp cut-off); inactive = mostly above about 56%. Only a selection was taken, and actives are over-represented in it overall.

Tested on: DeltatarO mutant
Assay: growth inhibition of S. aureus wild type versus tarO mutant, primary screen, teichoic acid synthesis inhibitors, RN4220, OD600 (AID 463173)
Conditions: OD600, 18 h, active compounds read low, screened at 18.75 µg/mL (by protocol)

Row | Compound | survival
1 | Cc1ccccc1NC(=O)c1sc2nc(-c3cc4ccccc4oc3=O)[nH]c(=O)c2c1C | 52% (inactive)
2 | COCCOC(=O)c1c(-c2ccccc2)c(-c2ccccc2)nn(C)c1=O | 65% (inactive)
3 | CSc1nn(Cc2cccc(F)c2)c(N(C(C)=O)C(C)=O)c1S(=O)(=O)c1ccccc1 | 84% (inactive)
4 | COc1ccc(Nc2nc(N)nc(CSc3nc4cc(OC)ccc4s3)n2)cc1 | 41% (active)
5 | COc1ccc(N(Cc2ccccc2)C(=O)c2nc(S(C)(=O)=O)ncc2Cl)cc1 | 51% (inactive)
6 | CCOc1ccc2c(c1)sc1nc(=O)n(-c3ccc(Cl)c(Cl)c3)c(=O)n12 | 88% (inactive)
7 | O=C(NCc1ccc2c(c1)OCO2)c1ccc2c(c1)N(Cc1cccc(Cl)c1)C(=O)c1ccccc1S2 | 84% (inactive)
8 | Cc1ccc(C)c(N(C)C(=O)c2cc3c(s2)-c2ccccc2OC3)c1 | -3% (active)
9 | CNC(=O)c1ccc(Nc2nnc(-c3ccc(C)c(S(=O)(=O)N4CCOCC4)c3)c3ccccc23)cc1 | 61% (inactive)
10 | O=C(CSc1n[nH]c(-c2ccccc2Cl)n1)NCCc1ccccc1 | 87% (inactive)
11 | CCOc1ccc2nc(NC(=O)c3cc(=O)c4cc(C)cc(C)c4o3)sc2c1 | 85% (inactive)
12 | O=C(Nc1ccc(-c2nc3cc(NC(=O)c4ccccc4F)ccc3o2)cc1)c1ccccc1F | 90% (inactive)
13 | O=C(NC1CC(=O)N(c2ccc(F)cc2)C1)c1ccc2c(c1)OCO2 (stereo unspecified) | 75% (inactive)
14 | COc1cccc(-c2ccc3c(N)c(C(=O)Nc4ccc(C)c(F)c4)sc3n2)c1 | 95% (inactive)
15 | COc1cccc(C(=O)Nc2ccc(C(=O)OCc3cc(=O)n4cc(C)sc4n3)cc2)c1 | 66% (inactive)
16 | CCCS(=O)(=O)c1ncc(Cl)c(C(=O)N(Cc2ccccc2)Cc2ccco2)n1 | 40% (active)
17 | CCOc1ccccc1CNC(=O)c1cnc2sc(N3CCOCC3)nn2c1=O | 67% (inactive)
18 | O=C(Nc1ccc(Br)cc1)c1cccc(C(=O)Nc2ccc(Br)cc2)c1 | 72% (inactive)
19 | Fc1ccc(-c2cn3cc(Cc4ccccc4)sc3n2)cc1 | 81% (inactive)
20 | N#CCOc1nc(OCC#N)nc(OCC#N)n1 | 1% (active)
21 | COc1ccc(NC(=O)NCC2CCN(Cc3ccccc3F)CC2)c(OC)c1 | 96% (inactive)
22 | O=C(c1ccc(CSc2nc3ccncc3n2Cc2ccccc2)cc1)N1CCCCCC1 | 70% (inactive)
23 | Cc1ccc(Nc2nc3ccccc3c3nnc(C)n23)c(C)c1 | 70% (inactive)

Row | Compound | survival
24 | COc1ccc2c(c1)CCc1sc(NC(=O)c3ccc(Cl)cc3)nc1-2 | 31% (active)
25 | CCOC(=O)c1c(C)[nH]c(CCC(=O)NCc2ccc(F)cc2)c1C | 89% (inactive)
26 | COC(=O)c1sccc1S(=O)(=O)N(CC(=O)NCc1ccccc1)c1ccc(C)cc1 | 95% (inactive)
27 | CCOC(=O)c1cccc(NS(=O)(=O)c2cc(-c3cnc(C4CC4)o3)ccc2C)c1 | 90% (inactive)
28 | Cc1oc(-c2cccc(Cl)c2)nc1CSc1nnc(C)n2c1cc1occc12 | 79% (inactive)
29 | CCc1nnc(NC(=O)c2cc(=O)c3cc(C)c(C)cc3o2)s1 | 36% (active)
30 | COc1cccc(N2CCN(C(=O)Cn3c(-c4cccs4)cc4ccccc43)CC2)c1 | 104% (inactive)
31 | CCCCn1c(=N)c(C(=O)NC2CCCCC2)cc2c(=O)n3cccc(C)c3nc21 | 62% (inactive)
32 | Cc1ccc(C(c2sc3nc(-c4ccco4)nn3c2O)N2CCN(Cc3ccccc3)CC2)cc1 (stereo unspecified) | 112% (inactive)
33 | CCCCn1c(SCC(=O)c2ccccc2)nc2c(sc3ccccc32)c1=O | 17% (active)
34 | Cc1nc2c(c(SCC(=O)Nc3ccccc3C(F)(F)F)n1)CCC2 | 60% (inactive)
35 | COc1ccc(Cl)cc1NC(=O)c1c(NCc2ccc(C)o2)sc2c1CCC(C)C2 (stereo unspecified) | 81% (inactive)
36 | CC(=O)Nc1ccc2nc(SCCOc3ccccc3Cl)sc2c1 | 3% (active)
37 | O=C(Nc1cccc(C(F)(F)F)c1)c1ccc(F)c(S(=O)(=O)N2CCc3ccccc3C2)c1 | 91% (inactive)
38 | CC(CCc1ccccc1)NC(=O)Cn1ncc2c3ccccc3n(Cc3ccccc3)c2c1=O (stereo unspecified) | 81% (inactive)
39 | CCCC1(C(=O)OCC)NC(c2ccccc2F)C2C(=O)N(c3ccccc3)C(=O)C21 (stereo unspecified) | 88% (inactive)
40 | COc1ccc(Cc2nnc(NC(=O)c3cccs3)s2)cc1OC | 100% (inactive)
41 | Cc1cc(C)n2nc(-c3ccc(Cl)cc3)nc2n1 | 76% (inactive)
42 | CCOc1ccc(OCC)c(Nc2nc3ccc(C(=O)c4ccccc4)cc3n3cnnc23)c1 | 77% (inactive)
43 | Cc1ccc(N2C(=O)C3CN4CCCN4C3C2=O)cc1 (stereo unspecified) | 78% (inactive)
44 | COc1ccccc1CNC(=O)c1ccc2c(c1)N(Cc1cccc(Cl)c1)C(=O)c1ccccc1S2(=O)=O | 37% (active)
45 | Cc1cccc(NC(=O)CSc2nc3c(oc4ccccc43)c(=O)n2C(C)C)c1 | 63% (inactive)
46 | CCNc1nc2c(c(=O)n(C)c(=O)n2C)n1CC(O)COc1ccccc1 (stereo unspecified) | 61% (inactive)
